The values that follow come from PubChem BioAssay (NCATS).

Inconclusive results are not listed. Values without a mark were called inactive. Activity calls are given as the source filed them. The call rests on the fitted dose curve; in most records, active means well fitted cell-killing curve with a large enough effect; inconclusive means small, poorly fitted or top-dose-only effect, or effect the other way; inactive means flat fitted curve, though single readings scatter.
On the % scale 0 is the no-effect control and ±100 the full control effect; potency means the concentration at half of the fitted maximal effect.

The first assay relates to Es-2. Briefly: Primary qHTS to identify gynecologic anti-cancer compounds using libraries of approved drugs and bioactive compounds (AID 1345084). Further: nearly all actives have a fitted effect of over 55% in size. Conditions: Gynecologic cancer cell panel viability, ATPlite luminescence, 48 h; series mostly up to 57.5 µM; activity change, negative = cytotoxicity: at the top concentration. The essentials: (§1)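 Luminescence from the ATPlite ATP-monitoring reagent indicates viable cell number; lower signal means cytotoxicity. Cells received compound 16 h after seeding and were exposed for 48 h across five concentrations.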
A general note: qHTS replaces the single test concentration by a dilution series.
`COc1nc(C)cnc1NS(=O)(=O)c1cccnc1-c1ccc(-c2nnco2)cc1`: the “activity change, negative = cytotoxicity” value is 9.7%.
For `O=C(c1ccc(C(=O)N2CCC(N3CCCC3)CC2)c(Nc2ccccc2)c1)N1CCC(N2CCCC2)CC1`, the “activity change, negative = cytotoxicity” value is 3.63%.
As for `CC(C)CNc1ccnc(NCc2csc(-c3ccccc3)n2)n1`, the Potency is 22.4 µM (active).
Turning to `CC1=C(C(=O)Nc2cc3cn[nH]c3cc2F)C(c2ccc(C(F)(F)F)cc2)CC(=O)N1` (stereo not drawn), the “activity change, negative = cytotoxicity” value is 6.24%.
With `c1ccc(CNc2nc(N3CCOc4ccccc43)nc3c2CCCC3)cc1`, the “activity change, negative = cytotoxicity” value was -1.18%.
With `Cn1c(=O)c(-c2c(Cl)cccc2Cl)cc2cnc(Nc3cccc(C(=O)O)c3)nc21`, the “activity change, negative = cytotoxicity” value was 5.13%.
Regarding `CCN1C[C@H](C)n2c(c(O)c3c(=O)n(Cc4ccc(F)c(Cl)c4)nc(C(=O)NC)c32)C1=O`, the “activity change, negative = cytotoxicity” value is 4.86%.
For the molecule `COc1ccc(CCC(=O)Nc2nc3ccc(Cl)cc3s2)cc1OC`, the “activity change, negative = cytotoxicity” value is 14.4%.
On to `COc1cc2ncnc(Nc3cc(Br)c(O)c(Br)c3)c2cc1OC`, for which the “activity change, negative = cytotoxicity” value is 11.1%.
As to `O=C(O)CCNc1cc(N2CCc3ccccc3CC2)nc(-c2ccccn2)n1`, the Potency entry was “inactive”.
Regarding `CN1CCC(COc2cnc(-c3cccc(Cn4nc(-c5cccc(C#N)c5)ccc4=O)c3)nc2)CC1`, the “activity change, negative = cytotoxicity” value was 2.02%.
Turning to `C[C@@]1(c2cc(-c3cncnc3)c(F)cc2F)CCSC(N)=N1`, the “activity change, negative = cytotoxicity” value is 4.29% [at 25.3 µM].
Take `C[C@H](c1ccc(F)cc1CCCC(=O)O)N(c1cc(F)ccc1F)S(=O)(=O)c1ccc(Cl)cc1`: the “activity change, negative = cytotoxicity” value is 6.24%.
Still for that read-out and setting: in the case of `COC(=O)N1CCN(Cc2cccc(NC(=O)Nc3ccc(C)nc3)c2F)CC1` it was 13.8%; in that of `Cc1cnc(-c2cc(N3CCN(C(=O)CCS(C)(=O)=O)CC3)ncc2Cl)c(C)c1`, 1.58%; in that of `NC(=O)c1ccc(N(C(N)=O)c2c(F)cccc2F)nc1-c1ccc(F)cc1F`, -0.75%.

A further assay concerns HeLa. The description is as above. Conditions: Gynecologic cancer cell panel viability, ATPlite luminescence, 48 h; series mostly up to 57.5 µM; activity change, negative = cytotoxicity: at the top concentration. In a few lines:
as §1
In general terms: Cellular ATP, detected with luciferase, serves as a proxy for viable cell number.
As to `COc1nccc(-c2c(-c3ccc(F)cc3)ncn2C2CCC(O)CC2)n1` (stereo not drawn), the “activity change, negative = cytotoxicity” value was 6.93%.
On to `CNc1nc(Nc2ccc(C(=O)N3CCOCC3)cc2OC)ncc1Cl`, for which the “activity change, negative = cytotoxicity” value was 10.4%.
The same measure, in the same setting: as for `O=C1C(c2c(O)[nH]c3ccccc23)=Nc2ccccc21`, the figure is 1.56% [at 25.3 µM]; as for `COc1cc(Nc2nc3ccccc3nc2NS(=O)(=O)c2ccc(NC(=O)c3ccc(C)c(OC)c3)cc2)cc(OC)c1`, 6.83%.
On to `COc1ccc(-c2ccc3ncc4c(c3c2)n(-c2ccc(N3CCNCC3)c(C(F)(F)F)c2)c(=O)n4C)cn1`, for which the Potency is 1.12 µM (active).
For the molecule `NS(=O)(=O)c1cc(Cl)c(Cl)c(S(N)(=O)=O)c1`, the “activity change, negative = cytotoxicity” value is 3.3%.
`CN1C(=O)C(Cc2c[nH]c3ccccc23)NC1=S` (stereo not drawn): the “activity change, negative = cytotoxicity” value is -13.2% [at 25.3 µM].
`CN1c2ccccc2C(=O)N2CCc3c([nH]c4ccccc34)C21` (stereo not drawn): the Potency is 7.94 µM (active).
Take `CNC(=O)c1c(-c2ccc(F)cc2)oc2cc(N(CCO)S(C)(=O)=O)c(C3CC3)cc12`: the “activity change, negative = cytotoxicity” value is 5.04%.
Turning to `CC1CCN(c2cc(N3CCN(C)CC3)ccc2NC(=O)c2cc(C#N)c[nH]2)CC1`, the “activity change, negative = cytotoxicity” value is 3.39%.
For the molecule `COc1ccnc(CS(=O)c2nc3ccc(OC(F)F)cc3[nH]2)c1OC` (stereo not drawn), the “activity change, negative = cytotoxicity” value was -24.6%.
Consider `c1cc(OCCN2CCCCC2)cc(-c2n[nH]c3ccc(-c4ncn[nH]4)cc23)c1`, for which the “activity change, negative = cytotoxicity” value is -22.5%.
Turning to `O=C(CO)N1CCC(c2[nH]nc(-c3ccc(Cl)cc3)c2-c2ccncn2)CC1`, the “activity change, negative = cytotoxicity” value is -23.7%.
Consider `Cc1ccccc1-n1c(Cn2nc(-c3cccc(O)c3)c3c(N)ncnc32)nc2cccc(C)c2c1=O`, for which the “activity change, negative = cytotoxicity” value is -0.246%.
On to `CC(C)(OCc1nn(Cc2ccccc2)c2ccccc12)C(=O)O`, for which the “activity change, negative = cytotoxicity” value was -0.235%.
For the molecule `Nc1ccc(-c2ccc3ncc4ccc(=O)n(-c5cccc(C(F)(F)F)c5)c4c3c2)cn1`, the Potency was 2.51 µM (active).
Take `Cc1ccccc1C(C(=O)NC1CCCCC1)N(C(=O)CNc1ccc(C#N)cc1)c1cccc(F)c1` (stereo not drawn): the “activity change, negative = cytotoxicity” value was -0.393%.
Take `COc1nc(C)cnc1NS(=O)(=O)c1cccnc1-c1ccc(-c2nnco2)cc1`: the “activity change, negative = cytotoxicity” value was -3.79%.
As to `O=C(c1ccc(C(=O)N2CCC(N3CCCC3)CC2)c(Nc2ccccc2)c1)N1CCC(N2CCCC2)CC1`, the “activity change, negative = cytotoxicity” value was -3.1%.
In the case of `CC(C)CNc1ccnc(NCc2csc(-c3ccccc3)n2)n1`, the “activity change, negative = cytotoxicity” value was -29.3%.
On to `CC1=C(C(=O)Nc2cc3cn[nH]c3cc2F)C(c2ccc(C(F)(F)F)cc2)CC(=O)N1` (stereo not drawn), for which the “activity change, negative = cytotoxicity” value is 4.88%.
Regarding `c1ccc(CNc2nc(N3CCOc4ccccc43)nc3c2CCCC3)cc1`, the “activity change, negative = cytotoxicity” value was 2.91%.
Consider `Cn1c(=O)c(-c2c(Cl)cccc2Cl)cc2cnc(Nc3cccc(C(=O)O)c3)nc21`, for which the “activity change, negative = cytotoxicity” value was 2.04%.
Regarding `CCN1C[C@H](C)n2c(c(O)c3c(=O)n(Cc4ccc(F)c(Cl)c4)nc(C(=O)NC)c32)C1=O`, the “activity change, negative = cytotoxicity” value was 4.23%.
In the case of `COc1ccc(CCC(=O)Nc2nc3ccc(Cl)cc3s2)cc1OC`, the “activity change, negative = cytotoxicity” value was 17.2%.
Take `COc1cc2ncnc(Nc3cc(Br)c(O)c(Br)c3)c2cc1OC`: the “activity change, negative = cytotoxicity” value is -1.89%.
With `O=C(O)CCNc1cc(N2CCc3ccccc3CC2)nc(-c2ccccn2)n1`, the Potency result is “inactive”.
